Among the data in PubChem BioAssay (Tox21) are Potency values, retold here.

Records with an inconclusive call do not appear. A call without a number means that no potency is given here. Activity calls are given as the source filed them. Calls come from the whole dose curve; as a rule, active = well fitted cell-killing curve with a large enough effect in the repeat runs; inconclusive = weak or mixed curves, or effect the other way; inactive = no such curve, though single readings can be large or run the other way.
Potency is the fitted concentration of half-maximal effect.

A short description of the assay: Caspase-3/7 induction in CHO-K1 cells by small molecules, qHTS cell viability counter screen (AID 1346979). Note: nearly all actives have a fitted effect of over 35% in size. The following applies: CellTiter-Fluor fluorescence, 17 h; series mostly up to 92.4 µM. From the text:
National Center for Advancing Translational Sciences [NCATS]
NIH Chemical Genomics Center [NCGC]
U.S. Environmental Protection Agency [EPA]
National Institutes of Environmental Health Sciences [NIEHS]
National Toxicology Program [NTP]
U.S. Food and Drug Administration [FDA]
Apoptosis is a process of programmed cell death and plays a central role in the development of multicellular organisms. It is a highly regulated process and induces cell death by activating caspases, which are the members of cysteine aspartic acid-specific protease (caspase) family. Caspases involved in apoptosis are classified by their mechanism of action as initiator caspases (caspase-2, -8, -9 and -10) and executioner caspases (caspase-3, -6, and -7). Inhibition of apoptosis results in number of cancers, autoimmune diseases, inflammatory diseases and viral infection. To identify small molecule compounds that induce apoptosis, a homogeneous, luminescent Caspase-Glo 3/7 assay was used. Wild type CHO-K1 cells were used to screen Tox21 libraries for identifying caspase-3/7 activity inducers. Also cytotoxicity of the compounds was tested in parallel by measuring the cell viability using CellTiter-Fluor assay system in the same wells.
Tox21 Assay Protocol Summary:
CHO-K1 cells were dispensed at 1,500 per well in 5uL of culture medium into white solid bottom 1536-well plates (Corning Life Sciences, Corning, NY) using a Multidrop Combi (Thermo Scientific, Waltham, MA) dispenser. The assay plates were incubated at 37 C and 5% CO2 for 5hr, and then 23nL of compounds dissolved in DMSO and positive control were transferred using a Pintool station (Wako, San Diego, CA). The assay plates were incubated at 37C and 5% CO2 for 17hr. For cytotoxicity read, after 16hr incubation at 37C, 1uL CellTiter-Fluor reagent (Promega Corporation, Madison, WI) was added to each well of the assay plates using Flying Reagent Dispenser (FRD, Aurora Discovery, San Diego, CA). After 1hr incubation at 37C and 5% CO2, the fluorescence signal was quantified using a ViewLux plate reader (PerkinElmer, Shelton, CT).
In general terms: Quantitative high-throughput screening tests each substance at several concentrations.
On to `COc1ccccc1[N+](=O)[O-]`, for which the Potency entry was “inactive”.
The value for `CCc1cccc(CC)c1N` was “inactive”; that for `COC(=O)OC` was “inactive”; that for `O=[N+]([O-])c1ccccc1C(F)(F)F` was “inactive”.
The value for `COc1ccc2cc3[n+](cc2c1OC)CCc1cc2c(cc1-3)OCO2` was “inactive”.
For the molecule `CC(C)(C)NC[C@H](O)COc1nsnc1N1CCOCC1`, the Potency result was “inactive”.
The value for `OCC(O)CS` (stereo not given) was “inactive”.
The value for `CCN(CC)CCNC(=O)c1ccc(N)cc1` was “inactive”.
The value for `CC/C(C)=N/O` was “inactive”.
Take `CCc1cccc(O)c1`: the Potency result was “inactive”.
Take `C=CC(C)(C)C`: the Potency entry was “inactive”.
The value for `COC(=O)CCCCC(=O)OC` was “inactive”.
The value for `O=c1c(O)c(-c2ccc(O)c(O)c2)oc2cc(O)cc(O)c12` was 54.5 µM (active); that for `C1CCCNCC1` was “inactive”; that for `CCCCC(=O)O` was “inactive”.
As to `CCCOCC(C)O` (stereo not given), the Potency result is “inactive”.
The value for `CC(=O)OC[C@H]1O[C@@](COC(C)=O)(O[C@H]2O[C@H](COC(C)=O)[C@@H](OC(C)=O)[C@H](OC(C)=O)[C@H]2OC(C)=O)[C@@H](OC(C)=O)[C@@H]1OC(C)=O` was “inactive”; that for `COc1c2ccoc2cc2oc(=O)ccc12` was “inactive”; that for `O=C1OC(=O)c2c(Cl)c(Cl)c(Cl)c(Cl)c21` was “inactive”.
Take `C=CC(=O)NCOCCCC`: the Potency entry is “inactive”.
The value for `CC(O)CNCC(C)O` (stereo not given) was “inactive”; that for `Oc1ccc(Cc2ccccc2O)cc1` was “inactive”; that for `CCCCCNCCCCC` was “inactive”.
The value for `CCn1cc(C(=O)O)c(=O)c2cc3c(cc21)OCO3` was “inactive”.
The value for `Cc1ccccc1C=O` was “inactive”; that for `CC(COCC(C)OC(=O)c1ccccc1)OC(=O)c1ccccc1` (stereo not given) was “inactive”.
Regarding `CCCCCCC(=O)O`, the Potency entry is “inactive”.
The value for `NCCNCCNCCN` was “inactive”.
The value for `CS(=O)(=O)c1ccc(Cl)cc1` was “inactive”; that for `COc1cc(NC(=O)CC(C)=O)c(OC)cc1Cl` was “inactive”; that for `O=C1CCCCCCCCCCC1` was “inactive”.
The value for `C[n+]1ccn(CCO)c1` was “inactive”; that for `Cc1ccncc1` was “inactive”; that for `CCCN(CCC)C(=O)SCC` was “inactive”.
For `CN1Cc2c(N)cccc2C(c2ccccc2)C1` (stereo not given), the Potency result is “inactive”.
The value for `OC[C@H]1O[C@@H](Oc2ccc(O)cc2)[C@H](O)[C@@H](O)[C@@H]1O` was “inactive”.
The value for `NC(N)=S` was “inactive”; that for `Cc1ccc(C)c(S(=O)(=O)O)c1` was “inactive”; that for `Cc1cccc(C)c1[N+](=O)[O-]` was “inactive”.
In the case of `Cc1nnc(NS(=O)(=O)c2ccc(N)cc2)s1`, the Potency result is “inactive”.
